Measurements reported in PubChem BioAssay.
Calls of active or inactive are those of the source.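 The calls were made as follows, unless noted: active = inhibition of the reporter signal at or above 50%; inactive = inhibition below 50%.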

Experiments:
[1] = inhibitors of TNFa-induced NFkB p65 translocation, primary screen, imaging, HUVEC, MLSMR starter and 10KST1 sets (AID 438;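 active = inhibition above 20% together with a positive visual image hit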;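 also: compound added about 3h40 before a 20 min TNFalpha stimulation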;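 as to inhibition: signal is the nuclear over cytoplasmic p65 intensity ratio per well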); conditions: HUVEC TNFa-induced p65 nuclear translocation; cell count: measured here: nuclei count (cytotoxicity indicator), at 2.08 µM; inhibition: at 2 µM, stronger effect = higher value, 0% TNFa-plus-vehicle, 100% no-TNFa wells
[2] = inhibitors of mutant huntingtin aggregation, primary screen, imaging, exon1htt(103Q)mCFP cells, high-content imaging (AID 483;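 active = visual image review flags a hit and inhibition of aggregation exceeds 20%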;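 also: compound exposure lasted 3 days before fixation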;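 as to nuclei count: percent of the per-plate median nuclei count of sample wells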); conditions: exon1htt(103Q)mCFP cell line, aggregate imaging, at 2 µM; inhibition of aggregation: stronger effect = higher value; nuclei count: measured here: cell count, toxicity
[3] = inhibitors of E-selectin induction by TNFa, primary screen, imaging, HUVEC, immunofluorescence, MLSMR starter and 10KST1 sets (AID 487;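 active = visually confirmed hit in the image check and inhibition above 20%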;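 as to inhibition: signal is fraction of cell area covered by stained E-selectin grains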;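 as to nuclei count: 100% = median nuclei count of all wells on the same plate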); conditions: HUVEC TNFalpha-induced E-selectin immunofluorescence imaging, at 2 µM; inhibition: stronger effect = higher value; nuclei count: measured here: cell number, toxicity
[4] = molecular target: Voltage-gated potassium channel subunit beta-2 (Rattus norvegicus) (UniProt P62483); assay: KvBeta enzyme negative modulators, primary screen, biochemical, NADPH fluorescence (AID 622;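 active = fluorescence slope higher than the sample average by over 3 SD, cut at about -0.22 in these data, passing the limit was not always enough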;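 also: slope of raw intensity against log time taken from 70 to 1610 s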); conditions: recombinant KvBeta, 4-cyanobenzaldehyde reduction, at 10 µM, stronger effect = higher value
Chain of Voltage-gated potassium channel subunit beta-2 (Rattus norvegicus) (P62483 whole entry, looked up): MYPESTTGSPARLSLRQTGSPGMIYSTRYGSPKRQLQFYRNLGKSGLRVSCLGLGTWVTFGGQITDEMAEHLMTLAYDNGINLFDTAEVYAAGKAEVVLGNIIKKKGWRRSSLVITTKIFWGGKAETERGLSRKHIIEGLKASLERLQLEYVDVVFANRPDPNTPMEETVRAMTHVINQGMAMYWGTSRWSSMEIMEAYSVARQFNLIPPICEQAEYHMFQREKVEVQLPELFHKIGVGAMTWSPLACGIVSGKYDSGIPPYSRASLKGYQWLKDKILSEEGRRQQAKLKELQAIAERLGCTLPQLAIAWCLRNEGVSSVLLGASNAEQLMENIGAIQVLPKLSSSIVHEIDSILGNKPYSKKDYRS

[5] = molecular target: Voltage-gated potassium channel subunit beta-2 (Rattus norvegicus) (UniProt P62483); assay: KvBeta positive modulators, primary screen, biochemical, NADPH fluorescence (AID 623;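 active = NADPH fluorescence slope more negative than the mean of all samples by about 3 SD, 99.7% confidence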;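 also: fluorescence intensity change per second fitted from 20 to 320 s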); conditions: Recombinant KvBeta, NADPH fluorescence decrease slope, 10 min; at 10 µM; stronger effect = lower value
[6] = molecular target: Alpha-2C adrenergic receptor (Homo sapiens) (UniProt P18825); assay: modulators of alpha2C/GIRK thallium flux, primary screen, cell-based, HEK293 alpha2C/GIRK1/2 (AID 624;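 active = fluorescence slope after compound addition differing from the mean of all screened samples at 99.7% confidence, in either direction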;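 also: slope of fluorescence ratio to pre-addition baseline per second over 15 to 24 s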); conditions: thallium flux BTC fluorescence, at 10 µM, actives lie on both sides
Chain of Alpha-2C adrenergic receptor (Homo sapiens) (P18825 whole entry, looked up): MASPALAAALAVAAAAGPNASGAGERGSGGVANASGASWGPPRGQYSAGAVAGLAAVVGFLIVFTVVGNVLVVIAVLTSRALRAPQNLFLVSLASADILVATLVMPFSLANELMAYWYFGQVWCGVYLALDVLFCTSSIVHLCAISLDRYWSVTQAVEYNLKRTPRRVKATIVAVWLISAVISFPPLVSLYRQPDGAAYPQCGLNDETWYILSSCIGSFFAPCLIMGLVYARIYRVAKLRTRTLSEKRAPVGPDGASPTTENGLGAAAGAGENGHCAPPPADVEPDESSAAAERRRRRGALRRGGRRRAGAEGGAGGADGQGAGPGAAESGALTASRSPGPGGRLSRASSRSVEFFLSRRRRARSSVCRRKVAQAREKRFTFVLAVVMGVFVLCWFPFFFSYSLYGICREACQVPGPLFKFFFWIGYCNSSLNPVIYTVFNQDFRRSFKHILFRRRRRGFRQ

[7] = inhibitors of Sendai virus-induced IRF3 signaling, primary screen, TLR/RLR signaling modifier project, cell-based, Sendai virus stimulus, luciferase, 10K MLSCN set (AID 602276;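 active = inhibition at or above 50% at 10 µM; inactive = inhibition below 50%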;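 also: firefly luciferase from ISG56 promoter only with Renilla not read in this screen; 0% = Sendai virus plus DMSO and 100% = medium plus DMSO without virus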); conditions: HEK293 RL24 IRF3 luciferase reporter, at 10 µM, stronger effect = higher value
[8] = inhibitors of poly I:C-induced TLR3 signaling, primary screen, cell-based, poly I:C stimulus, luciferase, 10K MLSCN set (AID 602277); conditions: HEK293-TLR3 RL24 IRF3 luciferase reporter, at 10 µM, stronger effect = higher value

Row | SMILES | cell count [1] | inhibition [1] | inhibition of aggregation [2] | nuclei count [2] | inhibition [3] | nuclei count [3] | fluorescence slope [4] | NADPH fluorescence slope [5] | slope [6] | inhibition [7] | inhibition [8]
1 | CCN(CC)CCCNC(=O)c1nn(-c2ccc(OC)cc2OC)c(=O)c2ccccc12 | 352 | 5.3% (inactive) | -6.3% (inactive) | 106% | -101% (inactive) | 127% | -0.597 (inactive) | -3.1e-05 (inactive) | 0.00476 (inactive) | -10.6% (inactive) | 7.12% (inactive)
2 | COc1cccc(C(=O)NC2=NCCS2)c1 | 400 | -13.2% (inactive) | 29.5% (inactive) | 71.6% | -56.9% (inactive) | 131% | -0.496 (inactive) | -3.2e-05 (inactive) | 0.00469 (inactive) | -13.2% (inactive) | -61.5% (inactive)
3 | CCn1c(SCC(=O)Nc2cc(C)ccc2C)nc2c(c1=O)SC(C)C2 (configuration not stated) | 680 | -8.2% (inactive) | -17.3% (inactive) | 98% | -39.2% (inactive) | 110% | -0.584 (inactive) | -2.9e-05 (inactive) | 0.0063 (inactive) | -13.9% (inactive) | 2.03% (inactive)
4 | COc1ccc(OC)c(Nc2ncnc3c2cnn3-c2ccccc2)c1 | 334 | -6.5% (inactive) | -6.7% (inactive) | 111% | -26.3% (inactive) | 113% | -0.4 (inactive) | -2.9e-05 (inactive) | 0.00524 (inactive) | -14.3% (inactive) | -62.3% (inactive)
5 | Cc1nc2sc(C(c3ccc(Br)cc3)N3CC(C)OC(C)C3)c(O)n2n1 (configuration not stated) | 260 | -5.4% (inactive) | -0.8% (inactive) | 106% | -6.9% (inactive) | 114% | -0.437 (inactive) | -6.3e-05 (inactive) | 0.00564 (inactive) | 4.21% (inactive) | 17.4% (inactive)
6 | COc1ccc(C2CC(C(F)(F)F)n3ncc(C(=O)NCc4cccnc4)c3N2)cc1OC (configuration not stated) | 313 | 0.3% (inactive) | 8.9% (inactive) | 57.1% | 8% (inactive) | 91.9% | -0.388 (inactive) | -3.2e-05 (inactive) | 0.00287 (inactive) | 5.88% (inactive) | 20.9% (inactive)
7 | O=C(NCc1cccs1)C1CC(=O)N(C2CCCC2)C1 (configuration not stated) | 376 | -14.4% (inactive) | -18.1% (inactive) | 97.2% | -121% (inactive) | 172% | -0.56 (inactive) | 4.8e-05 (inactive) | 0.00628 (inactive) | -9.61% (inactive) | -21.8% (inactive)
8 | O=C(Nc1ccc(N2C(=O)C3C4C=CC(C4)C3C2=O)cc1)Nc1nncs1 (configuration not stated) | 668 | -9.8% (inactive) | 4.9% (inactive) | 92% | -77.5% (inactive) | 125% | -0.579 (inactive) | 6.4e-08 (inactive) | 0.0068 (inactive) | 2.97% (inactive) | -2% (inactive)
9 | Cc1nnc(N2C(=O)C(O)=C(C(=O)c3ccco3)C2c2ccc(F)cc2)s1 (configuration not stated) | 881 | 4.6% (inactive) | -4.4% (inactive) | 122% | 2.7% (inactive) | 123% | -0.601 (inactive) | -4.6e-05 (inactive) | 0.00826 (inactive) | 12.3% (inactive) | 19.7% (inactive)
10 | O=C(c1ccco1)N1CCN(CC2CC3C=CC2C3)CC1 (configuration not stated) | 269 | -10.4% (inactive) | -30.9% (inactive) | 7.7% | -30.7% (inactive) | 106% | -0.509 (inactive) | 2.8e-05 (inactive) | 0.00614 (inactive) | -7.24% (inactive) | -20% (inactive)
11 | O=C(CCc1ccccc1)Nc1ccncc1 | 412 | 1% (inactive) | 7.9% (inactive) | 94.1% | -273% (inactive) | 118% | -0.446 (inactive) | -1.1e-05 (inactive) | 0.00342 (inactive) | -2.19% (inactive) | 11.2% (inactive)
12 | CC1NC2(C(=O)N(Cc3ccccc3)c3ccccc32)C2C(=O)N(c3ccccc3)C(=O)C12 (configuration not stated) | 643 | -5.3% (inactive) | 2.9% (inactive) | 113% | -33.8% (inactive) | 109% | -0.567 (inactive) | -5.5e-05 (inactive) | 0.0066 (inactive) | 4.63% (inactive) | 26% (inactive)
